# Compound activity as filed in PubChem.
# The list is not random: actives were taken first. Their share in the collection is about 19%.
# KB-V1 MDR tox: qHTS assay for MDR1-selective chemotherapeutics: Primary screen using the drug-selected MDR subline cells KB-V1; Potency, µM (top dose mostly 46.1 µM), usual class: cytotoxic; 400,000 compounds, 3.4% hits; KB-V1 MDR cells viability, CellTiter-Glo, 72 h; note: nearly all actives have a fitted effect of over 60% in size
#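 KB-V1, DMEM (no phenol red) + 10% FBS; cpd pin-transferred, titration series; 72 h, 37 degrees C; CellTiter-Glo, luminescence. Data normalized, curve-fit.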
# DT40 TDP1 CPT: qHTS for Inhibitors of human tyrosyl-DNA phosphodiesterase 1 (TDP1): qHTS in cells in presence of CPT | 420,000 compounds, 12% hits | AID 686979, 2013 | chicken DT40 Tdp1-/-;hTDP1 cells + 20 nM CPT, ATP luminescence, 48 h | Potency, µM (series often up to 46.2 µM), inactives show at the top dose activity change, negative = growth inhibition, actives largely listed as inhibitors; note: nearly all actives have a fitted effect of over 55% in size
#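 Chicken DT40 Tdp1-/- cells complemented with human TDP1, 400 cells/well, exposed to compounds plus 20 nM camptothecin for at least 48 h at 37 C; viability read as ATP content by CellTiter-Glo luminescence.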
# KB-3-1 tox: qHTS assay for MDR1-selective chemotherapeutics: Primary screen using the parental adenocarcinoma cell KB-3-1. KB-3-1 viability, CellTiter-Glo ATP luminescence, 72 h. Potency, µM (series often up to 46.1 µM), hits mostly cytotoxic. 400,000 compounds, 1.4% hits; note: nearly all actives have a fitted effect of over 60% in size
#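 Screening of KB-3-1 cells (DMEM, 10% FBS, phenol-red free) ran from lowest to highest compound concentration; after 72 h at 37 °C viability was read luminescently and curves fitted.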
# TDP1 cell noCPT: qHTS for Inhibitors of human tyrosyl-DNA phosphodiesterase 1 (TDP1): qHTS in cells in absence of CPT. 420,000 compounds, 15% hits. DT40 Tdp1-/- hTDP1 cells, no CPT, ATP luminescence, 48 h. Potency, µM (doses to about 46.2 µM), without a hit: top-dose activity change, negative = growth inhibition, usual class: inhibitors; note: nearly all actives have a fitted effect of over 55% in size
#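 Cells were dispensed at 400 per well, compounds added by pin tool, plates incubated ≥48 hr at 37 °C, then CellTiter-Glo added for 30 min at room temperature before luminescence reading. Line: DT40 Tdp1-/- complemented with hTDP1; camptothecin omitted.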
# HT1080-NT tox: qHTS for induction of synthetic lethality in tumor cells producing 2HG: qHTS for the HT-1080-NT fibrosarcoma cell line; HT-1080-NT fibrosarcoma viability, CellTiter-Glo ATP luminescence, 48 h; Potency, µM (top dose mostly 46.1 µM), without a hit: top-dose activity, negative = less viability, most hits filed as cytotoxic; 360,000 compounds, 1.6% hits;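 note: NT is the 2HG producing partner of a matched IDH1 knockdown line; 0% = DMSO-treated cells and -100% = media-only wells without cells; nearly all actives have a fitted effect of over 55% in size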
#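 Viability by CellTiter-Glo luminescence after 48 h compound exposure at 37C of HT-1080-NT cells (750/well, RPMI, 5% FBS). % activity scaled between DMSO wells and medium-only wells, then curve-fitted and categorized by curve class.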
# HT1080 IDH1KD tx: qHTS for induction of synthetic lethality in tumor cells producing 2HG: qHTS for the HT-1080-IDH1KD cell line; HT-1080 IDH1 knockdown viability, ATP luminescence, 48 h; 360,000 compounds, 2% hits; AID 686971, 2013; Potency, µM (top dose mostly 46.1 µM), inactives show at the highest dose activity, negative = toxicity, hits mostly cytotoxic;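 note: 0% = DMSO wells and -100% = cell-free medium wells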
#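 % activity derives from luminescence (CellTiter-Glo), normalised to DMSO and no-cell wells. HT-1080-IDH1KD cells, 750/well, had 48 h compound exposure at 37 °C.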
# Starred values were filed as active, the others as inactive; i = inactive; u = inconclusive; x = not tested or not shown; ! = not active in a repeat. Calls come from the whole dose curve; as a rule, active = well fitted curve in the direction sought with a large enough effect; inconclusive = small, poorly fitted or top-dose-only effect, or another doubt; inactive = no such curve, though single readings can be large; an effect the other way counts as inactive or inconclusive. Unless noted, % is set by controls: 0 for no effect and ±100 for the full control effect; potency is the fitted concentration of half-maximal effect.
SMILES,KB-V1 MDR tox,DT40 TDP1 CPT,KB-3-1 tox,TDP1 cell noCPT,HT1080-NT tox,HT1080 IDH1KD tx
C/C1=C/CC(C)(C)/C=C/C/C(C)=C/CC1,x,-4%,x,-21%,x,x
CC(C)(CO)Cc1cc(C(C)(C)C)c(O)c(C(C)(C)C)c1,i,18µM*,i,u,u,u
CCCC#Cc1ccc2c(c1)O[C@H](CN(C)S(=O)(=O)c1cccc(OC)c1)[C@H](C)CN([C@H](C)CO)S2(=O)=O,i,15µM*,u,16µM*,u,u
CCNc1ncc2nc(-c3ccc(OC)cc3)c(=O)n(CCOC)c2n1,x,4%,x,6%,x,x
Cc1c(C(=O)N/N=C/c2ccc(O)c(Br)c2)sc(N)c1C#N,i,u,u,u,28%,u
O=C(CCCN1C(=O)/C(=C\c2cccs2)SC1=S)Nc1ccc(C(=O)O)cc1,i,3%,i,-23%,-20%,-8%
Cc1ccc(S(=O)(=O)c2cn(C)c3cc(N4CCCC4)c(F)cc3c2=O)c(C)c1,i,u,i,23µM*,x,x
Cc1ccccc1Cn1cc(NC(=O)c2noc3c2CC(C(C)(C)C)CC3)cn1 (centres undefined),18µM*,-37%,i,-28%,u,u
O=C1CC(c2ccc3c(c2)OCO3)c2cc3c(cc2N1)OCO3 (centres undefined),i,-29%,i,u,-4%,-8%
CCc1nc2oc3ccccc3c(=O)c2cc1C(=O)OC,i,0%,i,-27%,9%,12%
CC1=C(C(=O)N(C)C)CC(CC(=O)NC(c2ccccc2)c2ccccc2)C(=O)N1Cc1ccc(F)cc1 (centres undefined),i,u,i,18µM*,2%,6%
CCCCNC(=S)Nc1ccc(Cl)cc1,16µM*,u,i,23µM*,-4%,-3%
CC(OC(=O)c1ccc(CN2CCCC2=O)cc1)C(=O)Nc1ccc(Cl)cc1 (centres undefined),u,u,i,u,-4%,-5%
O=C(NCc1ccccc1)c1cc2ccc(O)cc2oc1=O,i,u,i,u,-2%,-9%
COc1ccccc1CNC(=O)c1cccc(S(=O)(=O)N2CCCC2)c1,i,-7%,i,-3%,-1%,-7%
CCOc1ccccc1-c1c2cc(O)c(=O)cc-2oc2cc(O)c(O)cc12,i,23µM*,u,u,u,u
CCC(Sc1nnc(-c2ccc(F)cc2)c(-c2ccc(F)cc2)n1)C(=O)NC1CCCC1 (centres undefined),i,-24%,i,u,x,x
CCOc1ccc(CCNC(=O)CS(=O)Cc2nc(-c3ccc(C)cc3)oc2C)cc1OCC (centres undefined),i,16µM*!,i,u,-7%,-6%
CCC/C=N/NC(=O)c1[nH]c2c([N+](=O)[O-])cccc2c1C,i,u,23µM*,u,u,u
CCN(CC)S(=O)(=O)c1ccc(-c2cc(C(=O)OC)sc2C(F)(F)F)cc1,i,-30%,i,18µM*,-5%,-2%
CCOc1ccc(NC(=O)CSc2nc3c(oc4ccccc43)c(=O)n2-c2cc(C)cc(C)c2)cc1,u,-2%,u,2%,x,x
CC(=O)Nc1cc(-c2cccc(C(=O)N(C)C)c2)cn2c(-c3ccc(C(C)=O)cc3)cnc12,i,16µM*,i,12µM*,-7%,-2%
COc1cccc(-c2oc3c(c2-c2ccc(Br)nc2)C(O)CCC3)c1 (centres undefined),i,u,i,-12%,-15%,-8%
O=C(COc1ccc(Cl)cc1)NCCc1csc(-c2cccc(F)c2)n1,i,u,i,u,x,x
Cc1onc(-c2ccccc2)c1C(=O)Nc1nc2c(s1)CCCC2,u,u,u,u,-12%,-17%
SMILES,KB-V1 MDR tox,DT40 TDP1 CPT,KB-3-1 tox,TDP1 cell noCPT,HT1080-NT tox,HT1080 IDH1KD tx
CCN(CC)C(=O)C1=C(C)N(Cc2ccc(C(C)(C)C)cc2)C(=O)C(CC(=O)NCc2cccs2)C1 (centres undefined),u,23µM*,i,23µM*,-11%,-1%
CCN1C(=O)c2cccc3c(S(=O)(=O)NCC4CCCO4)ccc1c23 (centres undefined),i,-25%,u,u,-11%,-10%
CCN(CC)CCn1c2ccccc2c2nc3ccccc3nc21,u,u,u,23µM*,-25%,-21%
COc1cc(/C=C2\CC/C(=C\c3cc(OC)c(O)c(OC)c3)C2=O)cc(OC)c1O,u,6.5µM*,16µM*,5.8µM*,4.1µM*,4.1µM*
Cc1onc(-c2ccccc2Cl)c1C(=O)c1ccccc1,i,-9%,i,u,6%,10%
O=C1NC[C@@H](CCCCN2C[C@H](Cc3ccccc3)N(CCc3ccc(O)cc3)C(=O)C2=O)N(CC2CCCCC2)C1=O,i,-11%,i,-3%,-2%,2%
OC(c1ccc(F)c(F)c1)c1ncc(-c2cccc(C(F)(F)F)c2)[nH]1 (centres undefined),i,u,i,16µM*,u,u
